This is part of a sample that, as a whole, favours compounds with a hit. Of some 83,000 tested, about 20% had one in any assay.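 Assay: single dose, 48 h. Readout: percent growth (0 = no net growth; negative = cell death). Active: <10.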 Calls of active or inactive are those of the source.
What was measured:
Experiment in all cases: NCI-60 one-dose screen, 48 h (100 = growth as untreated, 0 = no growth, -100 = all killed)
Settings in all cases: 10 µM
786-0 renal = system: 786-0 renal
MALME-3M melanoma = system: MALME-3M melanoma
UACC-257 melanoma = system: UACC-257 melanoma
SN12C renal = system: SN12C renal
TK-10 renal = system: TK-10 renal
ACHN renal = system: ACHN renal
CAKI-1 renal = system: CAKI-1 renal
A498 renal = system: A498 renal
RPMI-8226 leukemia = system: RPMI-8226 leukemia
OVCAR-8 ovarian = system: OVCAR-8 ovarian
OVCAR-4 ovarian = system: OVCAR-4 ovarian
SK-OV-3 ovarian = system: SK-OV-3 ovarian
IGROV1 ovarian = system: IGROV1 ovarian
OVCAR-3 ovarian = system: OVCAR-3 ovarian
BT-549 breast = system: BT-549 breast
MDA-MB-435 melanoma = system: MDA-MB-435 melanoma
MCF7 breast = system: MCF7 breast
HCT-116 colon = system: HCT-116 colon
HCC-2998 colon = system: HCC-2998 colon
KM12 colon = system: KM12 colon

Measured: growth

C[C@H]1[C@H](OC(=O)CCC(=O)Nc2cnccn2)O[C@@H]2OC3(C)CC[C@H]4[C@H](C)CC[C@@H]1[C@@]24OO3
inactive: 786-0 renal 53.6% | MALME-3M melanoma 27.5% | UACC-257 melanoma 56.1% | SN12C renal 45.3% | TK-10 renal 42.2% | ACHN renal 25.4% | CAKI-1 renal 42.8% | A498 renal 101% | RPMI-8226 leukemia 21.5% | OVCAR-8 ovarian 20.7% | OVCAR-4 ovarian 44.1% | SK-OV-3 ovarian 77.4% | IGROV1 ovarian 25.7% | OVCAR-3 ovarian 34.6% | BT-549 breast 24% | MDA-MB-435 melanoma 16.1% | MCF7 breast 24.4% | HCT-116 colon 14.6% | HCC-2998 colon 63.5% | KM12 colon 22.3%

CC(C)N=C([Se])NC(=O)c1cccs1
inactive: MALME-3M melanoma 102% | UACC-257 melanoma 39.3% | TK-10 renal 56% | ACHN renal 47.2% | CAKI-1 renal 31.1% | A498 renal 36.6% | OVCAR-4 ovarian 83% | OVCAR-3 ovarian 66.3% | BT-549 breast 43.7% | MDA-MB-435 melanoma 37.4% | HCT-116 colon 13.3% | HCC-2998 colon 27.6% | KM12 colon 16.7%
active: 786-0 renal 2.02% | SN12C renal -21.4% | RPMI-8226 leukemia -4.48% | OVCAR-8 ovarian -36.8% | SK-OV-3 ovarian -17.3% | IGROV1 ovarian 1.76% | MCF7 breast 1.79%

CCOC(=O)C1=C(Nc2ccccc2)C(=O)OC12C(=O)Nc1ccccc12 (stereo not given)
inactive: 786-0 renal 108% | MALME-3M melanoma 102% | UACC-257 melanoma 101% | SN12C renal 110% | TK-10 renal 137% | ACHN renal 107% | CAKI-1 renal 82.6% | A498 renal 120% | RPMI-8226 leukemia 104% | OVCAR-8 ovarian 105% | OVCAR-4 ovarian 107% | SK-OV-3 ovarian 104% | IGROV1 ovarian 102% | OVCAR-3 ovarian 104% | BT-549 breast 103% | MDA-MB-435 melanoma 108% | MCF7 breast 95.6% | HCT-116 colon 109% | HCC-2998 colon 115% | KM12 colon 105%

COc1cc(OC)c(/C=C/C(=O)c2nc3ccccc3n2Cc2ccc(F)cc2)c(OC)c1
inactive: 786-0 renal 85% | MALME-3M melanoma 105% | UACC-257 melanoma 98.3% | SN12C renal 77.3% | TK-10 renal 109% | ACHN renal 75.2% | CAKI-1 renal 56.2% | A498 renal 130% | RPMI-8226 leukemia 78.4% | OVCAR-8 ovarian 79.7% | OVCAR-4 ovarian 56.7% | SK-OV-3 ovarian 88.2% | IGROV1 ovarian 101% | OVCAR-3 ovarian 98.4% | BT-549 breast 77.8% | MDA-MB-435 melanoma 83.5% | MCF7 breast 56.1% | HCT-116 colon 74.8% | HCC-2998 colon 105% | KM12 colon 91.4%

COc1ccc(OC)c(/C=C/C(=O)c2nc3ccccc3n2Cc2ccc(F)cc2)c1
inactive: UACC-257 melanoma 15.3% | TK-10 renal 13.1% | CAKI-1 renal 32.2% | A498 renal 116% | OVCAR-4 ovarian 37.9% | SK-OV-3 ovarian 50.2%
active: 786-0 renal -57.7% | MALME-3M melanoma -36.9% | SN12C renal 4.76% | ACHN renal -48.2% | RPMI-8226 leukemia -36.8% | OVCAR-8 ovarian 3.97% | IGROV1 ovarian -7.29% | OVCAR-3 ovarian -12% | BT-549 breast -58.2% | MDA-MB-435 melanoma -46.9% | MCF7 breast 2.95% | HCT-116 colon -91.1% | HCC-2998 colon -93.6% | KM12 colon -20.9%

COC(=O)C[C@](O)(CCCC(C)C)C(=O)O[C@H]1C(OC)=C[C@@]23CCCN2CCc2cc4c(cc2[C@@H]13)OCO4
active: 786-0 renal 2.04% | MALME-3M melanoma -38.5% | UACC-257 melanoma -25.9% | SN12C renal 6.06% | TK-10 renal 4.08% | ACHN renal -8.49% | CAKI-1 renal -3.49% | A498 renal -17.2% | RPMI-8226 leukemia -20.7% | OVCAR-8 ovarian -21.3% | OVCAR-4 ovarian -9.31% | SK-OV-3 ovarian 0.521% | IGROV1 ovarian 8.76% | OVCAR-3 ovarian -31% | BT-549 breast -17.8% | MDA-MB-435 melanoma 1.79% | MCF7 breast -6.98% | HCT-116 colon -7.84% | HCC-2998 colon -36.4% | KM12 colon 0.453%

COc1cc(OC)c(S(=O)(=O)N(CCCl)CCCl)cc1C(=O)/C=C/c1ccc(C)cc1
inactive: 786-0 renal 14.2% | MALME-3M melanoma 83.5% | UACC-257 melanoma 90% | SN12C renal 53.6% | TK-10 renal 106% | ACHN renal 64.9% | CAKI-1 renal 65.3% | A498 renal 110% | RPMI-8226 leukemia 59.9% | OVCAR-8 ovarian 54.2% | OVCAR-4 ovarian 52.2% | SK-OV-3 ovarian 74.5% | IGROV1 ovarian 86.8% | OVCAR-3 ovarian 112% | BT-549 breast 93.8% | MDA-MB-435 melanoma 79.5% | MCF7 breast 63.6% | HCT-116 colon 58% | HCC-2998 colon 93.6% | KM12 colon 81.1%

Source: PubChem BioAssay (NCI)
